From PubChem
PHOSPHO1 inh: PubChem AID 1565; recombinant PHOSPHO1, absorbance phosphatase assay; inhibition, % at 13.3 µM; 290,000 compounds, 1.1% hits; in the data active = inhibition above about 60%
p-CIP stab down: p/CIP-EGFP fusion destabilizers, primary screen, fluorescence, F442A cells | 290,000 compounds, 0.01% hits | AID 1984, 2009 | Q05BA5 | 16 h | decrease of EGFP signal, % at 10 µM;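 active = EGFP signal decrease of at least 30% at 10 µM or well 3 SD below plate mean, unless failing retest; inactive = the rest, including hits failing retest or dose response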
SUMO HTRF inh: inhibitors of in vitro SUMOylation cascade, primary screen, biochemical, HTRF, uHTS; 290,000 compounds, 0.36% hits; HTRF SUMOylation assay, SAE1/SAE2 + UBC9; SUMO-conjugating enzyme UBC9 (Homo sapiens), P63279; AID 2006, 2009; inhibition, % at 35 µM; in the data active = inhibition above about 50%, passing the limit was not always enough
Target sequence (P63279 whole entry, looked up): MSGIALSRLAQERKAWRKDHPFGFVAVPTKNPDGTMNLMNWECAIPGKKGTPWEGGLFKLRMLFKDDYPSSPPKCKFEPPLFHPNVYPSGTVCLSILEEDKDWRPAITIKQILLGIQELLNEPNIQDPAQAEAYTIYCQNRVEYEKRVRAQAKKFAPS
NadD inh: inhibitors of S. aureus NadD, primary screen, biochemical, colorimetric, uHTS | Nicotinate-nucleotide adenylyltransferase NadD (Staphylococcus aureus N315) | inhibition, % at 20 µM | 360,000 compounds, 0.78% hits | purified NadD enzyme, colorimetric absorbance read-out | AID 602399, 2012; in the data active = inhibition above about 26%
* = called active by the depositor; . = no result shown. A selection: hits, their analogues and other compounds. The true share with any hit is near 1.8%.

SMILES | PHOSPHO1 inh | p-CIP stab down | SUMO HTRF inh | NadD inh
O=C(NCc1ccc(Cl)cc1)c1ncn[nH]1 | 73* | -1 | 9 | 1
CN(C)c1ccc(NC(=O)/C=C/c2ccccc2Cl)cc1 | -4 | -3 | 13 | 4
COc1ccc(S(=O)(=O)Nc2cc(SCC(=O)O)c(O)c3ccccc23)cc1 | -47 | 6 | 57* | 4
CCOc1cc(C(=O)NC2CC(C)(C)NC(C)(C)C2)cc(OCC)c1OCC | 4 | -18 | 2 | -4
Cc1ccccc1NC(=O)COC(=O)COc1ccc2ccc(=O)oc2c1 | . | . | . | -2
O=C(CSc1nnc2scc(-c3ccccc3)n12)Nc1nsc(-c2ccccc2)n1 | 67* | -1 | 20 | 6
CCn1c(CC(=O)Nc2cccc(Cl)c2Cl)nnc1SCCOc1ccc(OC)cc1 | 72* | 2 | 6 | 16
O=C(O)c1ccc(N2C(=O)CSC2=S)cc1 | . | . | . | -11
CC(Oc1ccccc1)c1ccnc2nc(N3CCOCC3)nn12 (centres undefined) | 60* | -10 | 8 | -7
O=S1(=O)CC(N2CCCCC2)CN1Cc1ccc(F)cc1 (centres undefined) | . | . | . | -5
Cc1ccc(-n2c(-c3cccnc3)n[nH]c2=S)c(C)c1 | 60* | -2 | 6 | 1
C=CCOC(=O)C1=C(C)NC(SCC(=O)N(CC)CC)=C(C#N)C1c1ccccc1 (centres undefined) | 34 | -9 | 6 | -8
NS(=O)(=O)c1ccc(CCNC(=O)COC(=O)Cc2ccc(Cl)cc2)cc1 | . | . | . | -2
N[C@@H](Cc1c[nH]c2ccccc12)C(=O)O | 13 | 9 | 3 | .
CC(C)c1ccc(C(=O)CSc2ncn[nH]2)cc1 | 100* | -7 | 8 | -2
CN(Cc1ccccc1)S(=O)(=O)c1ccc2c(c1)NC(=O)CC(=O)N2 | 2 | 1 | 0 | 1
CC(=O)OCCCNc1cc(Sc2nc3ccccc3s2)c2nonc2c1[N+](=O)[O-] | 25 | 0 | 92* | 8
COc1ccc(OCc2n[nH]c(=S)n2-c2ccc(C)cc2)cc1 | 92* | -10 | 3 | -5
O=C(CSc1nnc(-c2cccnc2)n1Cc1ccco1)c1ccc2ccccc2c1 | 70* | -2 | -19 | 25
COCCNC(=O)C1(C)CCN(Cc2noc(-c3c(C)noc3C)n2)C1 (centres undefined) | . | . | . | -5
O=C(Nc1ccc(CN2CCS(=O)(=O)CC2)cc1)c1ccc(Cl)cc1 | 37 | -9 | 2 | 0
CN(C)CC(C)(C)CNS(=O)(=O)c1ccc(Cl)cc1 | -2 | 14 | -6 | -1
NC(CSC(c1ccccc1)(c1ccccc1)c1cccc2ccccc12)C(=O)O (centres undefined) | . | . | . | 42*
CCOC(=O)Cn1c(=NC(=O)c2nc3ccccc3s2)sc2cc(S(N)(=O)=O)ccc21 | -18 | -2 | -25 | 19
COc1ccc(C(C)(O)c2nc(-c3ccc(N(C)C)cc3)cs2)cc1 (centres undefined) | . | . | . | -13
SMILES | PHOSPHO1 inh | p-CIP stab down | SUMO HTRF inh | NadD inh
CCOc1cc2[nH]c(=S)n(C(C)C)c(=O)c2cc1OCC | 71* | 6 | -14 | -1
CC1=C(C(=O)N(C(C)C)C(C)C)CC(CC(=O)NCCc2ccccn2)C(=O)N1Cc1ccccc1 (centres undefined) | . | . | . | 1
CCOc1ccc(N=C2NC(=O)S/C2=C\c2ccc(N(C)C)cc2)cc1 | 9 | -105 | 13 | 37*
Cc1onc(-c2ccccc2)c1NC(=O)OC(C)c1cccnc1 (centres undefined) | . | . | . | -4
COc1ccc(N(C)S(=O)(=O)c2ccc3c(c2)NC(=O)CC(=O)N3)c(OC)c1 | 70* | 1 | 4 | -2
CSCC[C@H](NC(=O)c1cccc(S(=O)(=O)N2CCCCC2)c1)c1nc2ccccc2[nH]1 | . | . | . | -1
NS(=O)(=O)c1ccc(-c2ccc(C=C3C(=O)c4ccccc4C3=O)o2)cc1 | 25 | -14 | 15 | 4
C#CCOCCOCCOCCNc1nc(N2CCN(C(=O)CCCCCCCCCCNC(=O)Cn3cc(CCCCCN)nn3)CC2)nc(N2CCN(C(=O)CCCCCCCCCCNC(=O)Cn3cc(C[C@@H](C)O)nn3)CC2)n1 | . | . | . | 17
Oc1c(C=Nc2ccccc2)sc2ccccc12 | 10 | -8 | 5 | -1
Cn1c(-c2ccc(C=O)s2)nc2ccccc21 | -5 | -12 | 56* | 3
CCN1CCN(c2nc3c(C)cccn3c(=O)c2/C=C(\C#N)S(=O)(=O)c2ccccc2)CC1 | 13 | -8 | 18 | 5
COc1ccc(Nc2nc(N)nc(CSc3nc(C)cc(C)n3)n2)cc1 | 60* | -8 | 5 | 3
